Screening results: PubChem BioAssay, National Center for Advancing Translational Sciences (NCATS)
Hits are enriched below; roughly 7.9% of the tested compounds scored in any of these assays.
MARV entry inh: inhibitors of Marburg virus binding or cell entry. Marburg virus pseudotyped entry inhibition, cell reporter. Potency, µM (doses to about 37.8 µM), inactives show at the highest dose activity change, negative = inhibition, actives largely listed as inhibitors. hit rate 1.8% among 300,000. AID 540276; calls by dose curve; tested in HEK293 cells; also: potency is read from the fitted curve at half-maximal effect
HCMV antiviral: inhibitors of human cytomegalovirus. HFF cells, HCMV-luciferase reporter, 72 h; active compounds read low. activity change, negative = inhibition, % at 57.5 µM. hit rate 4.5% among 410,000. AID 1259415; in the data active = activity change below about -60%; inconclusive = no clear call, values can overlap the other calls; inactive = above about -39%
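Two-dose cell screen: HFF monolayers treated with compounds and infected with luciferase-expressing HCMV at 1 PFU/cell, 72 h at 37C, then lysed for luciferase measurement.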
FMDV antiviral: antivirals against foot and mouth disease virus; FMDV antiviral cell-based qHTS; Potency, µM (series often up to 57.9 µM), for the others: top-dose activity change, negative = inhibition, actives largely listed as inhibitors; hit rate 1.2% among 410,000; AID 1159524; calls by dose curve; tested in HEK293T cells; also: read-out not given here; potency is read from the fitted curve at half-maximal effect; nearly all actives have a fitted effect of over 45% in size
HCV inh: blocks hepatitis C virus; Huh7.5.1 HCVcc-Cre infection, luciferase reporter, 44 h; Potency, µM (top dose mostly 41.8 µM), for the others: at the top dose activity change, negative = inhibition, most hits filed as inhibitors; hit rate 3.4% among 340,000; AID 651820; active = well fitted inhibition curve with a large enough effect; inconclusive = small, poorly fitted or top-dose-only effect, or another doubt; inactive = no such curve, though single readings can be large or run the other way; also: potency is read from the fitted curve at half-maximal effect
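Infectious HCV cell culture screen: compound-treated cells (1,000/well, pre-plated 4 h) are infected with HCVcc-Cre at roughly 0.5 moi and grown 44 h. Infection is quantified by luciferase signal after 15 min substrate incubation at room temperature.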
LASV entry inh: Lassa virus entry inhibition; hit rate 1.2% among 300,000; Lassa virus pseudotype entry inhibition, cell reporter; Potency, µM (titrated, usually from 37.9 µM), for the others: top-dose activity change, negative = inhibition, most hits filed as inhibitors; calls by dose curve; tested in HEK293 cells; also: potency is read from the fitted curve at half-maximal effect; nearly all actives have a fitted effect of over 50% in size
* hit, by the source's call; ? = inconclusive; · = not tested or not shown; + = active, no number; [ ] = dose if it differs, or a comment. % is scaled to controls: 0 for no effect and ±100 for the full control effect.

SMILES	MARV entry inh	HCMV antiviral	FMDV antiviral	HCV inh	LASV entry inh
CC1Cc2cc(/C(O)=C3/C(=O)C(=O)N(CCCn4ccnc4)C3c3ccc(F)cc3)ccc2O1 (stereo not given)	19%[46.1 µM]	-9	7%	29%	3%[46.1 µM]
CCCCCCCNC(=O)C1(CC2CC(c3ccc(Cl)cc3)=NO2)CCNCC1 (stereo not given)	·	-100*	-25%	9%	·
CCOC(=O)C1=CNS(=O)(=O)NC1c1ccc2ccccc2c1 (stereo not given)	·	2	-3%	6.3µM*	·
c1ccc2c(c1)[IH]c1ccccc1-2	·	-100*	?	0.028µM*	·
Cc1c(C(=O)N(C)C)sc2c1c(=O)n(-c1ccc(Cl)cc1)c(=O)n2CC(=O)C(C)(C)C	·	92	-10%	·	22%[46.1 µM]
COc1ccccc1NS(=O)(=O)c1cc(NC(=O)CC(C)(C)C)ccc1N1CCOCC1	?	?	56%	?	-27%
COc1ccc(NC(=O)C2Cc3c(-c4ccc(Cl)cc4)ccnc3O2)cc1OC (stereo not given)	·	-78*	?	·	·
N#C/C(=C\c1c[nH]c2ccc(Br)cc12)c1ccccn1	13µM*	·	-17%	11µM*	?
COc1ccc(C2CC(c3ccc4ccccc4c3)=NN2C(=O)CNC2CCCCC2)cc1 (stereo not given)	·	3	?	?	·
O=C(CN1CCN(CCN2C(=O)c3cccc4cccc(c34)C2=O)CC1)c1ccc(F)cc1	-10%	-26	28%	14µM*	-2%
COc1cccc(NC(=O)CNC(=O)c2ccc(C)o2)c1	-1%	36	-3%	?	?
COc1ccc(CC(=O)Nc2cc(S(=O)(=O)N3CCCCC3)ccc2C)cc1OC	?	-69*	?	10µM*	?
Cc1c(Cl)cccc1-c1ccc(C(=O)Nc2ccc3oc(-c4cccnc4)nc3c2)o1	·	?	?	·	21%[46.1 µM]
N#Cc1ccc(Nc2nc(-c3ccc(O)cc3O)cs2)cc1C(F)(F)F	·	·	35µM*	11µM*	·
CCOc1ccc(NC(=S)NC(=O)c2cnn(CC)c2)c([N+](=O)[O-])c1	-12%[46.1 µM]	18	-15%	-18%	-23%[46.1 µM]
O=C1c2cc(F)ccc2-n2c1nc1ccccc1c2=O	?	-83*	?	2.5µM*	?
O=C(COC(=O)c1nsc(Cl)c1Cl)NC1CCCCC1	-14%[46.1 µM]	-5	-6%	18%	14%
COc1ccc(CNC(=O)OCCN2CCN(S(=O)(=O)c3ccc(C)cc3)CCC2=O)cc1	?	-65*	0%	-2%	4%
CCCCN(CCCC)CCNC(=O)CSCc1ccc(C)cc1	7.1µM*	?	?	-9%	-11%[46.1 µM]
CC1(C)CC(=O)C=C(c2ccc(-c3cnc4ccccc4c3)cc2)C1=O	·	-71*	-36%	·	·
COc1ccc([C@H]2/C=C\CN(C(=O)CC(C)(C)C)[C@@H](C)C(=O)N2Cc2ccc(F)cc2)cc1	·	-60*	?	5%	·
CC(C)(C)c1ccccc1NC(=O)c1cc(-c2ccncc2)nc2ccccc12	?	15	1%	11µM*	-20%[46.1 µM]
Cc1cnn(-c2nc(-c3ccccc3)cc(-c3ccccc3)n2)c1	?	?	6%	7.9µM*	-23%[46.1 µM]
CC(C)=CC(=O)O[C@@H]1Cc2cc3ccc(=O)oc3cc2OC1(C)C	·	8	-12%	3.2µM*	·
CC1CN(C(=O)COC(=O)c2cncc(Br)c2)CC(C)O1 (stereo not given)	·	-23	-14%	·	·
SMILES	MARV entry inh	HCMV antiviral	FMDV antiviral	HCV inh	LASV entry inh
Cc1nc(NC(=O)c2cccs2)ccc1Br	?	58	1%	?	6.3µM*
O=C1NC(=O)N(c2ccccc2)C(=O)/C1=C/c1ccc(Sc2ccccc2)o1	?	·	?	11%	0%
CC(O)[C@@H](O)[C@H]1CNc2nc(N)[nH]c(=O)c2N1 (stereo not given in full)	15%	·	·	·	·
CC1CN(c2ccc([N+](=O)[O-])c(NCCOc3ccccc3)c2)CCN1 (stereo not given)	?	39	7%	10µM*	26%[46.1 µM]
COc1ccc(/C=C/C(=O)NCC2Cc3cc(Cl)cc(-c4ncccn4)c3O2)cc1 (stereo not given)	·	·	0%	·	·
COc1cnc(-c2ccccn2)nc1Oc1cccc(C(F)(F)F)c1	·	-99*	·	·	·
COc1cc(/C=N/NC(=O)c2ccccc2)ccc1O	·	2	31%	3%	·
Cc1sc2ncnc(N3CCC(C(=O)Nc4ccc(Cl)c(Cl)c4)CC3)c2c1C	·	0	?	?	·
CCCCNC(=O)c1cc2c(=O)n(CC)c3ccccc3c2s1	-11%	1	9%	?	?
